PAFAH2 inh = PAFAH2 enzyme inhibitors, primary screen, biochemical, fluorescence polarization, human; 340,000 tested, 0.99% active; Platelet-activating factor acetylhydrolase 2, cytoplasmic (Homo sapiens), Q99487; inhibition, % at 3.39 µM; recombinant PAFAH2, FP-rhodamine activity probe;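 active = inhibition above the mean over all tested compounds plus 3 SD, cut at about 30% in these data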;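 note: inhibitors block probe labeling of enzyme so polarization drops; 0% = enzyme with DMSO and 100% = wells lacking PAFAH2 protein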
PME-1 inh = PME-1 inhibitors via competitive probe labeling, primary screen, biochemical, fluorescence polarization, FP-Rh probe, HTS. Protein phosphatase methylesterase 1 (Homo sapiens), Q9Y570. recombinant PME-1. inhibition, % at 5.9 µM. 320,000 tested, 0.53% active;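 active = inhibition above the campaign mean of all compounds plus 3 SD, cut at about 26% in these data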;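 note: competitive labeling of PME-1 active site by serine hydrolase directed probe; 0% = PME-1 with DMSO and 100% = wells lacking PME-1 enzyme; inhibitors block probe labeling so polarization falls and inhibition rises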
Target sequence (Q9Y570 whole entry, looked up): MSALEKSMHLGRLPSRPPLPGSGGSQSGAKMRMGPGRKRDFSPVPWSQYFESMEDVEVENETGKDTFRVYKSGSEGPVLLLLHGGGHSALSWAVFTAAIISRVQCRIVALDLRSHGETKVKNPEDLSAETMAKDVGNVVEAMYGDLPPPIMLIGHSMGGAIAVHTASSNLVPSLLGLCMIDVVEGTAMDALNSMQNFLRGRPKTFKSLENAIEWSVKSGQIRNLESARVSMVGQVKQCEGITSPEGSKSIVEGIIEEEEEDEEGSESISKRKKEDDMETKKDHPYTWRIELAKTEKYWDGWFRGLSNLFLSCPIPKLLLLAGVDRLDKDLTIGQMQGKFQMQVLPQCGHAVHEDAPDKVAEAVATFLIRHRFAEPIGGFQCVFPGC
pPAFAH FP inh = pPAFAH enzyme inhibitors, primary screen, biochemical, fluorescence polarization, human; recombinant pPAFAH, FP-rhodamine probe fluorescence polarization; inhibition, % at 3.39 µM; 330,000 tested, 1.5% active; AID 463082, 2010;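 active = inhibition above the mean inhibition across the screen plus 3 SD, cut at about 25% in these data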;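 note: inhibitors block binding of the rhodamine activity-based probe so polarization drops; 0% = enzyme with DMSO and 100% = wells lacking pPAFAH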
PAFAH1B2 inh = PAFAH1B2 enzyme inhibitors, primary screen, biochemical, fluorescence polarization, human; recombinant PAFAH1B2, FP-rhodamine activity probe; inhibition, % at 3.39 µM; 340,000 tested, 1.2% active; AID 492953, 2010;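 active = inhibition above the mean of all tested compounds plus 3 SD, cut at about 24% in these data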;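 note: 0% = enzyme with DMSO and 100% = wells lacking PAFAH1B2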
Target sequence (P68402 whole entry, looked up): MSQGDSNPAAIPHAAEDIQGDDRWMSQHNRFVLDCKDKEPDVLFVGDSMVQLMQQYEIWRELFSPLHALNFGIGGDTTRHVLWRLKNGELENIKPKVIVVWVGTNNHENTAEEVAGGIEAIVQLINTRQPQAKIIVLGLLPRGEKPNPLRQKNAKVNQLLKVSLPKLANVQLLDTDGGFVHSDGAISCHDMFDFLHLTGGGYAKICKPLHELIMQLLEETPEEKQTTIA
PAFAH1B3 inh = PAFAH1B3 enzyme inhibitors, primary screen, biochemical, fluorescence polarization, human; 340,000 tested, 0.28% active; recombinant PAFAH1B3, FP-rhodamine probe; Platelet-activating factor acetylhydrolase IB subunit alpha1 (Homo sapiens), Q15102; inhibition, % at 3.39 µM;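 active = inhibition above the screen-wide average of all tested compounds plus 3 SD, cut at about 25% in these data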;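 note: 0% = enzyme with DMSO only and 100% = wells lacking PAFAH1B3 protein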
Fam108B inh = mouse Fam108B serine hydrolase inhibitors, primary screen, counter-screen for RBBP9 inhibitor project, biochemical, fluorescence polarization; recombinant Fam108B, FP-Rh probe fluorescence polarization; inhibition, % at 9.51 µM; 300,000 tested, 0.33% active;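 active = inhibition above the screen mean inhibition plus 3 SD, computed separately per campaign, cut at about 18% in these data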;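 note: inhibitors lower polarization as less probe binds the enzyme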
Fam108b inh conf = mouse Fam108b serine hydrolase inhibitors, confirmation, counter-screen for RBBP9 inhibitor project, biochemical, fluorescence polarization, triplicate | shares compounds with Fam108B inh | recombinant Fam108b, FP-Rh probe fluorescence polarization | inhibition, % at 9.51 µM | 930 tested, 44% active | AID 1978, 2009;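 active = inhibition above a limit from the primary screen, the mean over all compounds plus 3 SD, cut at about 19% in these data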;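 note: 0% = median of active Fam108b wells and 100% = catalytically dead S170A mutant; inhibitors free the probe so polarization falls as inhibition rises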
Fam108b ABPP HTS = inhibition of mouse Fam108b by HTS hits, late-stage follow-up, biochemical, gel-based ABPP, soluble recombinant form | inhibition, % at 20 µM | 260 tested, 44% active | AID 588649, 2011 | fluorophosphonate probe | shares compounds with Fam108B inh; in the data active = inhibition above about 40%
pPAFAH FP conf = pPAFAH (PLA2G7) enzyme inhibitors, confirmation, biochemical, fluorescence polarization, human. AID 463230, 2010. 2,300 tested, 72% active. shares compounds with pPAFAH FP inh. inhibition, % at 3.39 µM. recombinant pPAFAH, FP-Rh probe fluorescence polarization;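 active = mean inhibition of the triplicate above the hit cutoff set for the earlier primary screen, cut at about 25% in these data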;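 note: 0% = enzyme with DMSO and 100% = wells lacking pPAFAH enzyme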
* hit, by the source's call; x = not tested or not shown. Sampled rows, rich in hits. Any-hit rate of the full collection: about 2.9%.

SMILES | PAFAH2 inh | PME-1 inh | pPAFAH FP inh | PAFAH1B2 inh | PAFAH1B3 inh | Fam108B inh | Fam108b inh conf | pPAFAH FP conf | others
CCOc1ccc(NC(=O)C2=NN(c3ccccc3)C(=O)CC2)cc1S(=O)(=O)N1CCCCC1 | 2 | -1 | 1 | 0 | 1 | x | x | x
COc1cc(/C=N/NC(=O)c2ccc(CN3C(=O)c4cccc5cccc3c45)cc2)cc(OC)c1O | -14 | 17 | 38* | 9 | 19 | 31* | 22* | 20
CCOC(=O)C1CCCN(C(=O)C2c3ccccc3Oc3ccccc32)C1 (stereo unspecified) | 54* | 66* | 55* | 24* | 43* | 41* | 6 | 9
Cc1nn(-c2ccccc2)c(Cl)c1/C=N/Nc1ccc(S(=O)(=O)Nc2ccccc2C(=O)O)cc1[N+](=O)[O-] | 26 | 51* | 47* | 13 | 10 | 33* | 51* | 78*
COc1cc(C)c(NC(=O)c2cccc(S(=O)(=O)N3CCCC3)c2)cc1OC | -10 | x | 3 | 2 | 16 | x | x | x
Cc1cc(C)c(S(=O)(=O)/N=C2\C=C(Nc3ccc(C(=O)O)cc3)C(=O)c3ccccc32)c(C)c1 | 36* | 15 | 42* | 26* | 60* | 40* | 59* | 40* | Fam108b ABPP HTS=0
COc1ccc(CCNC(=O)c2nnn(CC(=O)Nc3ccc(C)cc3C)c2N)cc1OC | 0 | -15 | 18 | 5 | 1 | 5 | x | x
Cc1cc(C)n(-c2ccc(NC(=O)C3CCN(Cc4ccc(C)o4)CC3)cc2)n1 | 2 | 3 | 0 | 2 | 8 | 2 | x | x
Cc1ccc(N(CC(=O)N2CCN(c3ccc(F)cc3)CC2)S(=O)(=O)c2c(C)noc2C)cc1 | 4 | -3 | 4 | 6 | 18 | 3 | x | x
CCNc1ccc2noc3c2c1C(=O)c1ccccc1-3 | 114* | 111* | 106* | 114* | 104* | 115* | 149* | 99* | Fam108b ABPP HTS=95*
O=c1oc2c(O)c(O)cc3c(=O)oc4c(O)c(O)cc1c4c23 | 85* | -20 | 93* | 88* | 68* | 55* | 42* | 92* | Fam108b ABPP HTS=0
CC(=O)c1ccc(N(C(=O)Cn2nnc3ccccc32)C(C(=O)NCc2ccccc2)c2ccccn2)cc1 (stereo unspecified) | -2 | 9 | 0 | 7 | 4 | 3 | x | x
CC(NC(=O)c1ccc(F)cc1F)C1CC2CCC1C2 (stereo unspecified) | 6 | -1 | 3 | 7 | -3 | -1 | x | x
O=C(CCCN1C(=O)/C(=C\c2ccco2)SC1=S)Nc1ccc(O)cc1C(=O)O | 39* | -43 | 68* | 19 | 3 | 20* | 12 | 11
O=C(Nc1cccc(C(F)(F)F)c1)c1ccc2nc(-c3ccco3)c(-c3ccco3)nc2c1 | 31* | 30* | 70* | 15 | 29* | 52* | 6 | 77*
COc1ccc(NC(=O)CN2C(=O)c3ccccc3S2(=O)=O)cc1S(=O)(=O)N1CCOCC1 | 9 | x | x | 2 | 10 | x | x | x
Cc1ccc(-c2noc(CSc3nnc(CCc4ccccc4)n3-c3ccccc3)n2)cc1 | -8 | 4 | 8 | 6 | 0 | 1 | x | x
COc1ccc(NC(=S)NNc2ccc(S(=O)(=O)Nc3ccccc3C(=O)O)cc2[N+](=O)[O-])cc1 | 64* | 50* | 58* | 16 | 27* | 52* | 15 | 82*
O=S(=O)(c1ccc2nc(-c3ccco3)c(-c3ccco3)nc2c1)N1CCOCC1 | 21 | 12 | 43* | 11 | 12 | 19* | 12 | 13
O=C(N/N=C\c1ccccc1F)c1ccc(-c2ccccc2)cc1 | -1 | x | x | 0 | 3 | x | x | x
CCC(=O)OC1(C)C(=O)C=C2C=C(CCCC(=O)OC)OC=C2C1=O (stereo unspecified) | 4 | 5 | 16 | -4 | 3 | 5 | x | x
CC(C)Cc1cc(C(=O)N(C)C2CCCN(Cc3ccccc3F)C2)n(C)n1 (stereo unspecified) | -4 | 0 | -2 | 0 | -3 | -6 | x | x
Cc1ccc(NS(=O)(=O)c2ccc(N3CCN(c4ccc(O)cc4)CC3)c([N+](=O)[O-])c2)c(C)c1 | 17 | 23 | 57* | 3 | 1 | 21* | 9 | 46*
CCCC1(c2ccccc2)NC(=O)N(CC(=O)NCc2ccc(OC)cc2)C1=O (stereo unspecified) | 2 | 0 | 6 | 1 | 4 | 0 | x | x
O=C(c1ccco1)N(c1ccccn1)c1ccccn1 | -6 | -6 | -8 | 1 | 5 | -3 | x | x
SMILES | PAFAH2 inh | PME-1 inh | pPAFAH FP inh | PAFAH1B2 inh | PAFAH1B3 inh | Fam108B inh | Fam108b inh conf | pPAFAH FP conf | others
Cc1ccc(S(=O)(=O)N2[C@@H](c3ccc(C#N)cc3)C(C(=O)O)=C[C@H]2C(C)(C)C)cc1 | 3 | x | -6 | 20 | 11 | x | x | x
Cc1nc(S/C(=C/c2ccc(-c3cc(Cl)ccc3C)o2)C(=O)O)n[nH]1 | 28 | 34* | 47* | 13 | 25 | 25* | 18* | 56*
Nc1cc(C(=O)O)c(N)c2c1C(=O)c1ccccc1C2=O | 66* | 86* | 74* | 56* | 73* | 73* | 84* | 54* | Fam108b ABPP HTS=40*
Cc1ccc(-c2nc(SCC(=O)Nc3cc(C)on3)c3c(=O)n(C)c(=O)n(C)c3n2)cc1 | 1 | -3 | -9 | 10 | 9 | -5 | x | x
COc1ccc(/C=N\NC(=O)c2cc(O)c(O)c(O)c2)cc1COc1ccc(C(=O)OCC(C)C)cc1 | 31* | 42* | 85* | 13 | 26* | 28* | 31* | 87*
O=C1c2ccccc2-c2onc3ccc(NCc4ccco4)c1c23 | 121* | 120* | 82* | 105* | 104* | 107* | 135* | 104* | Fam108b ABPP HTS=30
COc1ccc(C(=O)N2CCc3cc(OC)c(OC)cc3C2)cc1OC | -12 | 0 | 2 | -3 | -1 | 2 | x | x
O=C1SC(SCc2ccccc2)=N/C1=C\c1ccc(C(=O)O)cc1 | 28 | 1 | 6 | 12 | -5 | -5 | x | x
O=c1ccc2c(-c3ccccc3)c3ccc(O)cc3oc-2c1 | 60* | 5 | 53* | 47* | 39* | 26* | 42* | 47* | Fam108b ABPP HTS=25
CC(C)Cn1c(=S)[nH]c2cc(C(=O)O)ccc2c1=O | 2 | -8 | 0 | 19 | 3 | -2 | x | x
Cc1c2ccccc2nc2c(F)c(NCCO)c(F)c(F)c12 | 25 | 4 | 37* | 14 | 19 | 19* | 4 | 14

Screening data deposited in PubChem BioAssay by The Scripps Research Institute Molecular Screening Center.
